Source: publication PMC5540273 (PLoS ONE, 2017)

Key:
Settings in all cases: concentration: 1 μM, replicates: in singlicate; n = 1
[1] = test system: FLT1
[2] = test system: FLT3-autoinhibited
[3] = test system: FLT3
[4] = test system: FLT4
[5] = test system: FRK
[6] = test system: FYN
[7] = test system: GAK
[8] = test system: T1, GCN2(Kin.Dom.2,S808G)
T1 construct: gene EIF2AK4

[9] = test system: GRK1
[10] = test system: T2, GRK2
T2 construct: gene ADRBK1
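Also: KINOMEscan kinase panel screen.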

| Structure (SMILES) | %Inh [1] | %Inh [2] | %Inh [3] | %Inh [4] | %Inh [5] | %Inh [6] | %Inh [7] | %Inh [8] | %Inh [9] | %Inh [10] |
| --- | --- | --- | --- | --- | --- | --- | --- | --- | --- | --- |
| Cc1ccccc1Cn1ccn2c(=O)cc(N3CCOCC3)nc12 [GSK2269905] | 10% | 2% | 0% | 0% | 14% | 26% | 1% | 4% | 0% | 0% |
| Cn1cncc1C(=O)NC1CCN(c2ccnc(Nc3ccc(F)cc3)n2)C1 (centres unmarked) [GSK1379717] | 12% | 1% | 0% | 99.1% | 0% | 42% | 0% | 0% | 18% | 0% |
| COc1cccc(C2=C(Nc3cc(Cl)c(O)c(Cl)c3)C(=O)NC2=O)c1 [SB-390767] | 20% | 0% | 0% | 10% | 20% | 30% | 100% | 0% | 3% | 0% |
| CC(=O)c1c(C)c2cnc(Nc3ccc(N4CCNCC4)cn3)nc2n(C2CCCC2)c1=O | 0% | 0% | 0% | 0% | 7% | 0% | 0% | 0% | 10% | 0% |
| O=C(Nc1n[nH]c2nc(-c3cccs3)c(Br)cc12)C1CC1 [SB-735297] | 8% | 19% | 81% | 0% | 0% | 0% | 0% | 0% | 10% | 0% |
